Legend:
Assay in all cases: thermal shift delta Tm vs DMSO control; higher = stronger stabilization (binding)
Settings in all cases: 12.5 µM; protein concentration 2 µM
[1] = test system: LOC_OS04G57630-cb004
Method in brief: (§1)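 The melting temperature shift given here is a triplicate mean, measured against protein that received only DMSO. Melting temperatures came from Boltzmann fits of differential scanning fluorimetry data on E. coli-expressed, purified rice kinase domain constructs. Each 19.5 μl well contained 2 μM kinase, 100 mM potassium phosphate pH 7.5, 150 mM NaCl, 10% glycerol, 5 × SYPRO Orange and compound in DMSO. Plates were scanned from 25°C to 95°C at 0.05°C/s.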

[2] = test system: LOC_OS05G07850-cb002
Method in brief: as §1

[3] = test system: LOC_OS05G16824-cb004
Method in brief: as §1

[4] = test system: LOC_OS05G28520-cb001
Method in brief: as §1

[5] = test system: LOC_OS05G30820-cb001
Method in brief: as §1

[6] = test system: LOC_OS05G43570-cb004
Method in brief: as §1

[7] = test system: LOC_OS06G16330-cb003
Method in brief: as §1

[8] = test system: T1, LOC_OS06G22820-cb001
T1 sequence (whole entry): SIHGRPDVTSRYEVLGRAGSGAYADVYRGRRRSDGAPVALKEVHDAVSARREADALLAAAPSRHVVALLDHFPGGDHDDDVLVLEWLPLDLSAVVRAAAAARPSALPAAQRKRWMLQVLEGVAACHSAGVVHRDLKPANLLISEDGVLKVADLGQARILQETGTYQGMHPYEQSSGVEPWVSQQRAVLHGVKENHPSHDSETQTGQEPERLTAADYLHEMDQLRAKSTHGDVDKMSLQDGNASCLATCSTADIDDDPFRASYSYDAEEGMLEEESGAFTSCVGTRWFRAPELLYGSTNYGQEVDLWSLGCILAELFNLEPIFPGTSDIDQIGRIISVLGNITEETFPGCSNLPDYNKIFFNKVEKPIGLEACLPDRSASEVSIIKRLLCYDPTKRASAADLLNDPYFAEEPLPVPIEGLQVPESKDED
Method in brief: as §1

[9] = test system: LOC_OS07G06570-cb004
Method in brief: as §1

[10] = test system: LOC_OS07G07230-cb001
Method in brief: as §1

Chain of LOC_OS06G16330-cb003 (as listed by the source): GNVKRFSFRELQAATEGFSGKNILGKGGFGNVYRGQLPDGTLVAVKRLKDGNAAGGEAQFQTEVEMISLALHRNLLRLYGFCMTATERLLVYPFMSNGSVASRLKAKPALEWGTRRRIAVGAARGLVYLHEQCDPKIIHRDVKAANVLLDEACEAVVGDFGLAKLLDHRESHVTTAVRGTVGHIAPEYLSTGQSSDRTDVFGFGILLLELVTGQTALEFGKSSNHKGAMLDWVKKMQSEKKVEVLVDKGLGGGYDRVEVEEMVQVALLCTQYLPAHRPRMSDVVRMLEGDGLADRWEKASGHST

Row | SMILES | thermal shift delta Tm [1] | thermal shift delta Tm [2] | thermal shift delta Tm [3] | thermal shift delta Tm [4] | thermal shift delta Tm [5] | thermal shift delta Tm [6] | thermal shift delta Tm [7] | thermal shift delta Tm [8] | thermal shift delta Tm [9] | thermal shift delta Tm [10]
1 | CCCS(=O)(=O)Nc1ccc(F)c(C(=O)c2c[nH]c3ncc(-c4ccc(Cl)cc4)cc23)c1F [Vemurafenib (PLX4032, RG7204)] | 0.61 °C | 10.3 °C | -0.4 °C | 1.63 °C | 0.58 °C | 1.69 °C | 8.05 °C | 1.99 °C | 2.33 °C | 0.34 °C
2 | Cc1cc(NC(=O)c2cccc(NC(=O)/C=C/CN(C)C)c2)ccc1Nc1nccc(-c2cccnc2)n1 | 7.66 °C | 2.7 °C | 1.96 °C | 1.08 °C | 0.57 °C | 0.56 °C | 2.18 °C | 1.05 °C | 1.56 °C | -0.14 °C
3 | O=c1c(-c2ccc(O)cc2)coc2cc(O)cc(O)c12 [Genistein] | -1.09 °C | 5.31 °C | -0.94 °C | -0.31 °C | 0.78 °C | 0.36 °C | 0.87 °C | 0.81 °C | -0.45 °C | 0.02 °C
4 | COc1cc2ncnc(Nc3cccc(Cl)c3F)c2cc1OC(=O)N1CCN(C)C[C@H]1C | 0.65 °C | 9.1 °C | -0.19 °C | 0.6 °C | 0.5 °C | 0.72 °C | 2.26 °C | 0.6 °C | 1.12 °C | 0.94 °C
5 | CN1CCN(c2cccc(Nc3nc4c(-c5ccc(S(C)(=O)=O)cc5)cccn4n3)c2)CC1 | 0.63 °C | 5.82 °C | 6.48 °C | 0.11 °C | 0.63 °C | 0.2 °C | 4.09 °C | 0.43 °C | 0.46 °C | -0.02 °C
6 | Nc1nc(N)c(N=O)c(OCC2CCCCC2)n1 | 0.27 °C | 8.06 °C | 1.8 °C | 0.61 °C | 0.8 °C | 0.23 °C | 2.17 °C | 0.95 °C | 1.43 °C | -0.02 °C
7 | O=C1Nc2ccccc2/C1=C1/Nc2ccccc2C1=O [Indirubin] | 0.28 °C | 5.1 °C | -2.11 °C | 0.79 °C | 1.11 °C | 0.4 °C | 0.35 °C | 0.47 °C | 1.39 °C | 0.66 °C
8 | COc1ccc(-c2nc(N3CCOCC3)c3sc(CN(C)c4ncc(C(=O)NO)cn4)cc3n2)cn1 | 0 °C | 0.02 °C | -1.81 °C | 0.86 °C | 0.56 °C | 0.42 °C | -0.08 °C | 0.84 °C | 0.56 °C | 0.26 °C
9 | C[C@@H]1COCCN1c1cc(C2([S@](C)(=N)=O)CC2)nc(-c2cc[nH]c3nccc2-3)n1 | -0.11 °C | 3.99 °C | -2.04 °C | 0.65 °C | 0.15 °C | 0.19 °C | 0.37 °C | -0.1 °C | 0.71 °C | -0.05 °C
10 | CO[C@H]1C[C@@H]2CC[C@@H](C)[C@@](O)(O2)C(=O)C(=O)N2CCCC[C@H]2C(=O)O[C@H]([C@H](C)C[C@@H]2CC[C@H](n3cnnn3)[C@H](OC)C2)CC(=O)[C@H](C)/C=C(\C)[C@@H](O)[C@@H](OC)C(=O)[C@H](C)C[C@H](C)/C=C/C=C/C=C/1C [Zotarolimus(ABT-578)] | 0.76 °C | 0.65 °C | -0.34 °C | 0.87 °C | 0.57 °C | 1.17 °C | -0.09 °C | 0.92 °C | 1.43 °C | -0.08 °C
11 | O=C(Nc1cc(C(F)(F)F)cc(C(F)(F)F)c1)c1cc(Cl)ccc1O | -0.05 °C | -0.13 °C | -0.94 °C | 0.78 °C | 0.67 °C | 0.76 °C | 0.52 °C | 0.91 °C | 1.68 °C | -0.11 °C
12 | CCn1c(=O)c(-c2ccc(Cl)cc2Cl)cc2cnc(Nc3ccc(N4CCNCC4)c(F)c3)nc21 | 4.17 °C | 10.6 °C | 6 °C | 2.8 °C | 0.68 °C | 0.35 °C | 6.75 °C | 0.87 °C | 1.3 °C | 4.1 °C
13 | C=CC(=O)Nc1cccc(Oc2nc(Nc3ccc(N4CCN(C)CC4)cc3)ncc2Cl)c1 | 1.97 °C | 11.6 °C | 8.96 °C | 4.43 °C | 1.14 °C | 0.72 °C | 5.65 °C | 0.76 °C | 0.79 °C | 1.03 °C
14 | Cc1c(CN2CCN(C(=O)[C@H](C)O)CC2)sc2c(N3CCOCC3)nc(-c3cnc(N)nc3)nc12 [Apitolisib (GDC-0980, RG7422)] | 0.67 °C | 2.89 °C | 1.9 °C | 0.57 °C | 0.58 °C | 1.24 °C | 0.88 °C | 0.56 °C | 0.61 °C | -0.1 °C
15 | C[C@@H](NC(=O)c1ncnc(N)c1Cl)c1ncc(C(=O)Nc2cc(C(F)(F)F)c(Cl)cn2)s1 | 0.51 °C | 4.01 °C | -2.64 °C | 1.62 °C | 0.73 °C | 0.28 °C | 0.58 °C | 0.53 °C | 1.4 °C | 0.05 °C
16 | COc1cc2nccc(Oc3ccc(NC(=O)c4cn(C(C)C)c(=O)n(-c5ccc(F)cc5)c4=O)cc3F)c2cc1OC | 0.32 °C | 11.1 °C | 2.27 °C | 0.34 °C | -0.01 °C | 0.27 °C | 8.48 °C | 0.89 °C | 1.78 °C | 0.22 °C
17 | C=CC(=O)Nc1cccc(Nc2nc(Nc3ccc(N4CCN(C(C)=O)CC4)cc3OC)ncc2C(F)(F)F)c1 [Rociletinib (CO-1686, AVL-301)] | 0.55 °C | 10.2 °C | 4.44 °C | 0.98 °C | 0.73 °C | 0.4 °C | 4.77 °C | 0.68 °C | 1.54 °C | 1.09 °C
